The source made the active and inactive calls. How the source made its calls: active means hit-call score of the fitted dose curve at least 0.9, where 1 is the maximum; inactive means score below 0.9.
Assays:
Details in all cases: mRNA level, 48 h; actives raise or lower the signal
[1] = read-out: adenosine kinase (ADK) gene, ADK (gene 132); assay: LTEA_HepaRG_ADK: Life Technologies and Expression Analysis (LTEA) Assay for adenosine kinase (ADK) gene using HepaRG (AID 2283471)
Summary of the method: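 Differentiated HepaRG cells dosed 48 h in serum-free induction medium, 0.5% DMSO vehicle, eight half-log concentrations from 100 uM, in duplicate. ADK mRNA by TaqMan qRT-PCR normalised to ACTB, GAPDH, POLR2A; bidirectional fit versus DMSO.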

[2] = read-out: Alpha-fetoprotein (AFP) gene, AFP (gene 174); assay: LTEA_HepaRG_AFP: Life Technologies and Expression Analysis (LTEA) Assay for Alpha-fetoprotein (AFP) gene using HepaRG (AID 2283472)
Summary of the method: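 Differentiated human HepaRG cells exposed 48 h in serum-free induction medium, 8-point half-log series from 100 uM in 0.5% DMSO, duplicate. AFP mRNA by qRT-PCR, normalized to ACTB, GAPDH, POLR2A; bidirectional fit vs DMSO.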

BCL2L11 (gene 10018) = assay: LTEA_HepaRG_BCL2L11: Life Technologies and Expression Analysis (LTEA) Assay for Bcl-2 (BCL2L11) gene using HepaRG (AID 2283473)
Summary of the method: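 Human hepatic HepaRG cultures are treated 48 h with test chemicals (maximum 100 uM, 0.5% DMSO vehicle). Expression of BCL2L11 is measured by qRT-PCR against ACTB, GAPDH and POLR2A, with activity in either direction scored relative to vehicle.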

[3] = read-out: Apolipoprotein A-V (APOA5) gene, APOA5 (gene 116519); assay: LTEA_HepaRG_APOA5: Life Technologies and Expression Analysis (LTEA) Assay for Apolipoprotein A-V (APOA5) gene using HepaRG (AID 2283474)
Summary of the method: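 Concentration-response of APOA5 expression in HepaRG: eight half-log doses to 100 uM, 48 h, qRT-PCR normalized to ACTB/GAPDH/POLR2A, bidirectional fitting with 0.5% DMSO as baseline.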

[4] = read-out: Apoptosis regulator Bcl-2 (Homo sapiens) (UniProt P10415); assay: LTEA_HepaRG_BCL2: Life Technologies and Expression Analysis (LTEA) Assay for Bcl-2 gene using HepaRG (AID 2283475)
Summary of the method: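 Differentiated human HepaRG cells in serum-free induction medium exposed 48 h, in duplicate, to 8-point half-log series from 100 uM in 0.5% DMSO. BCL2 mRNA by qRT-PCR (TaqMan/Fluidigm), normalized to ACTB, GAPDH, POLR2A; bidirectional fit against DMSO.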

[5] = read-out: Bcl-2 (BID) gene, BID (gene 637); assay: LTEA_HepaRG_BID: Life Technologies and Expression Analysis (LTEA) Assay for Bcl-2 (BID) gene using HepaRG (AID 2283476)
Summary of the method: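 Gene expression by qRT-PCR in HepaRG cells after 48 h exposure, duplicate wells, eight half-log concentrations topping at 100 uM in 0.5% DMSO. Normalized to ACTB, GAPDH, POLR2A; bidirectional fitting relative to DMSO.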

Caspase-3 (Homo sapiens) = Caspase-3 (Homo sapiens) (UniProt P42574); assay: LTEA_HepaRG_CASP3: Life Technologies and Expression Analysis (LTEA) Assay for cysteine-aspartic acid protease (CASP3) using HepaRG (AID 2283477)
Chain of Caspase-3 (Homo sapiens) (P42574 whole entry, looked up): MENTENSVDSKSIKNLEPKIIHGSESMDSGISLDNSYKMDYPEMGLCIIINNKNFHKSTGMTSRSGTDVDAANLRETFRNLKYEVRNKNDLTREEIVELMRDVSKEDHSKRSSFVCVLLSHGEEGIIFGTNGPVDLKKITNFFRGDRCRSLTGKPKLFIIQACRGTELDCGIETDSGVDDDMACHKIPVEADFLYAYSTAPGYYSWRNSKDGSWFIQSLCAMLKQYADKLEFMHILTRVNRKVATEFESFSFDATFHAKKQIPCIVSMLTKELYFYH
Summary of the method: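 Transcript-level assay: CASP3 mRNA in human HepaRG after 48 h treatment, eight half-log concentrations from 100 uM in 0.5% DMSO, quantified by qRT-PCR.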

[6] = read-out: Cytochrome P450 (CYP24A1), CYP24A1 (gene 1591); assay: LTEA_HepaRG_CYP24A1: Life Technologies and Expression Analysis (LTEA) Assay for Cytochrome P450 (CYP24A1) using HepaRG (AID 2283478)
Summary of the method: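 Gene expression of CYP24A1 by TaqMan qRT-PCR in HepaRG after 48 h treatment, highest concentration 100 uM; activity fitted in both directions relative to DMSO vehicle.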

[7] = read-out: Cytochrome P450 (CYP1A2), CYP1A2 (gene 1544); assay: LTEA_HepaRG_CYP1A2: Life Technologies and Expression Analysis (LTEA) Assay for Cytochrome P450 (CYP1A2) using HepaRG (AID 2283479)
Summary of the method: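 In duplicate wells, HepaRG cultures maintained in 0.5% DMSO were treated 48 h across an 8-point, half-log series topping at 100 uM; phenobarbital (1 mM) served as induction control. Expression was read by qRT-PCR.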

[8] = read-out: cysteine-aspartic acid protease (CASP8), CASP8 (gene 841); assay: LTEA_HepaRG_CASP8: Life Technologies and Expression Analysis (LTEA) Assay for cysteine-aspartic acid protease (CASP8) using HepaRG (AID 2283480)
Summary of the method: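 HepaRG, 48 h exposure, duplicate wells; 8 conc, half-log from 100 uM, 0.5% DMSO. Serum-free induction medium. CASP8 mRNA by TaqMan qRT-PCR, norm. ACTB/GAPDH/POLR2A; gain/loss fitted vs DMSO.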

[9] = read-out: Cytochrome P450 (CYP2B6), CYP2B6 (gene 1555); assay: LTEA_HepaRG_CYP2B6: Life Technologies and Expression Analysis (LTEA) Assay for Cytochrome P450 (CYP2B6) using HepaRG (AID 2283481)
Summary of the method: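 Human HepaRG, 48 h dosing, 0.5% DMSO vehicle, top dose 100 uM. CYP2B6 transcript by qRT-PCR, housekeeping-normalized, bidirectional curve fit.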

[10] = read-out: Cytochrome P450 2C19 (Homo sapiens) (UniProt P33261); assay: LTEA_HepaRG_CYP2C19: Life Technologies and Expression Analysis (LTEA) Assay for CYP2C19 using HepaRG (AID 2283482)
Summary of the method: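 Endpoint: CYP2C19 mRNA change, bidirectional fit vs 0.5% DMSO. Cells: HepaRG, 48 h exposure, eight-point series topping at 100 uM. Quantitation: qRT-PCR normalized to ACTB, GAPDH, POLR2A.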

CYP2C8 (gene 1558) = assay: LTEA_HepaRG_CYP2C8: Life Technologies and Expression Analysis (LTEA) Assay for CYP2C8 using HepaRG (AID 2283483)
Summary of the method: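 CYP2C8 mRNA induction or loss, by qRT-PCR normalized to ACTB/GAPDH/POLR2A, is read in HepaRG cells after 48 h treatment. Concentrations run from 100 uM down in half-log dilutions, with 0.5% DMSO as vehicle and baseline.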

CYP2C9 (gene 1559) = assay: LTEA_HepaRG_CYP2C9: Life Technologies and Expression Analysis (LTEA) Assay for CYP2C9 using HepaRG (AID 2283484)
Summary of the method: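 Cells plated 48 h, switched to serum-free induction medium, then treated in duplicate for 48 h at eight concentrations (max 100 uM, 0.5% DMSO). RNA then analysed by qRT-PCR for CYP2C9; curves fitted in both directions relative to DMSO.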

CYP2E1 (gene 1571) = assay: LTEA_HepaRG_CYP2E1: Life Technologies and Expression Analysis (LTEA) Assay for CYP2E1 using HepaRG (AID 2283485)
Summary of the method: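 HepaRG cells, plated 48 h, then exposed 48 h in serum-free induction medium to eight half-log concentrations from 100 uM in 0.5% DMSO, duplicate. CYP2E1 mRNA by qRT-PCR, normalized to ACTB/GAPDH/POLR2A; bidirectional fit versus DMSO.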

CYP4A11 (gene 1579) = assay: LTEA_HepaRG_CYP4A11: Life Technologies and Expression Analysis (LTEA) Assay for CYP4A11 using HepaRG (AID 2283486)
Summary of the method: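 Human hepatic HepaRG cultures receive duplicate 48 h exposures across a concentration-response series topping at 100 uM. Expression changes in CYP4A11 are measured by qRT-PCR relative to DMSO controls.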

[11] = read-out: Cytochrome P450 3A4 (Homo sapiens) (UniProt P08684); assay: LTEA_HepaRG_CYP3A4: Life Technologies and Expression Analysis (LTEA) Assay for CYP3A4 using HepaRG (AID 2283487)
Summary of the method: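 Differentiated HepaRG cells in serum-free induction medium exposed in duplicate for 48 h to 8 half-log concentrations up to 100 uM in 0.5% DMSO. CYP3A4 mRNA measured by qRT-PCR normalized to ACTB, GAPDH and POLR2A; bidirectional fit versus DMSO.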

[12] = read-out: DNA damage-inducible transcript 3 (DDIT3), DDIT3 (gene 1649); assay: LTEA_HepaRG_DDIT3: Life Technologies and Expression Analysis (LTEA) Assay for DNA damage-inducible transcript 3 (DDIT3) using HepaRG (AID 2283488)
Summary of the method: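 HepaRG cells, 48 h after plating, exposed 48 h in serum-free induction medium to 8 half-log concentrations up to 100 uM in 0.5% DMSO, in duplicate. DDIT3 mRNA measured by TaqMan qRT-PCR, normalized to ACTB, GAPDH and POLR2A. Fitted bidirectionally against DMSO.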

[13] = read-out: Early growth response protein 1 (EGR1) transcription factor, EGR1 (gene 1958); assay: LTEA_HepaRG_EGR1: Life Technologies and Expression Analysis (LTEA) Assay for Early growth response protein 1 (EGR1) transcription factor using HepaRG (AID 2283490)
Summary of the method: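 Read-out is EGR1 mRNA level by qRT-PCR, normalized to three housekeeping genes and analysed for gain or loss of signal against 0.5% DMSO. Source cells: human HepaRG, treated 48 h at up to 100 uM in half-log dilutions.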

Measured: AC50

Chain of Cytochrome P450 2C19 (Homo sapiens) (P33261 whole entry, looked up): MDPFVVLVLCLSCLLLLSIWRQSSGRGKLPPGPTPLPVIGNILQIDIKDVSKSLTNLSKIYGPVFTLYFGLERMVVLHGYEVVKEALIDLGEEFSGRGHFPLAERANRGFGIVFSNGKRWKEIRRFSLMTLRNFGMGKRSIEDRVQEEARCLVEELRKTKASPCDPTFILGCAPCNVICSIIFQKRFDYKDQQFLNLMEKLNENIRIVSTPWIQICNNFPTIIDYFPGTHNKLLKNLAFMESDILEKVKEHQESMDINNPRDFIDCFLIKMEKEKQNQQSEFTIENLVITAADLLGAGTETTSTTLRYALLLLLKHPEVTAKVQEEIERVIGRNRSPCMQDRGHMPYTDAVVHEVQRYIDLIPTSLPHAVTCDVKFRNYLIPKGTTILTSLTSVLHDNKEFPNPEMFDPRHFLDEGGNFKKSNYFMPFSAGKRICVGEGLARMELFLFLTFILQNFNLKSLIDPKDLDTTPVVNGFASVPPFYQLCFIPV
Chain of Apoptosis regulator Bcl-2 (Homo sapiens) (P10415 whole entry, looked up): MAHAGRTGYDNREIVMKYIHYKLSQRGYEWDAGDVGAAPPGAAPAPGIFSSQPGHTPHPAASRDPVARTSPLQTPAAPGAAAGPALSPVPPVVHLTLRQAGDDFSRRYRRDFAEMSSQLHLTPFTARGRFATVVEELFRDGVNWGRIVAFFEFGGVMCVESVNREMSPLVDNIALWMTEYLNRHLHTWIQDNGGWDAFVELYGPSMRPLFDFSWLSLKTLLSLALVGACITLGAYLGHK
Chain of Cytochrome P450 3A4 (Homo sapiens) (P08684 whole entry, looked up): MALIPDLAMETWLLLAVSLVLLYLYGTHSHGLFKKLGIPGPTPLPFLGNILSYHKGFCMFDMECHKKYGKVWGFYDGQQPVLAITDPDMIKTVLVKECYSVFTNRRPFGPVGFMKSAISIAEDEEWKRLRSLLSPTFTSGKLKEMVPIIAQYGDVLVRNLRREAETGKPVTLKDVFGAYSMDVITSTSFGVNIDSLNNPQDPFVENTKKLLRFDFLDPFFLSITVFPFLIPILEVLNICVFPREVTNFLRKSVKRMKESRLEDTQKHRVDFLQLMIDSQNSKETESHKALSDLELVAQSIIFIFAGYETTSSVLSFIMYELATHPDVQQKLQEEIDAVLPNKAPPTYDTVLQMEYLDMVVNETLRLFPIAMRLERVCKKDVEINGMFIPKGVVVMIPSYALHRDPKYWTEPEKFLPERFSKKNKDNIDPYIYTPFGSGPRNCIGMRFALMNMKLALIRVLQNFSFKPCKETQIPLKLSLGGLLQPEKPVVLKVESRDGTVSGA

c1nc[nH]n1
active: [3] 0.112 µM | [5] 0.0897 µM | [6] 0.185 µM | [7] 0.109 µM | [13] 0.109 µM
inactive: all other assays above

[N-]=[N+]=[N-]
active: BCL2L11 (gene 10018) 80.6 µM | [3] 50 µM | [4] 76.8 µM | [9] 88.3 µM | CYP2C8 (gene 1558) 79.9 µM | CYP2C9 (gene 1559) 78.6 µM | CYP2E1 (gene 1571) 67.1 µM | CYP4A11 (gene 1579) 70.6 µM | [12] 76.4 µM
inactive: [1] | [5] | Caspase-3 (Homo sapiens) | [6] | [7] | [8] | [10] | [11] | [13]

ClC(Cl)(Cl)c1ccccc1
not listed: [2]
inactive: all other assays above

CCCCN(CCCC)N=O
not listed: [2]
inactive: all other assays above

O=P1(N(CCCl)CCCl)NCCCO1 (stereo unspecified)
active: [9] 50 µM
not listed: [2]
inactive: all other assays above

CC(C)(C)OOC(C)(C)C
not listed: [2]
inactive: all other assays above

O=C(O)C1C(C(=O)O)C2(Cl)C(Cl)=C(Cl)C1(Cl)C2(Cl)Cl (stereo unspecified)
not listed: [2]
inactive: all other assays above

CSC(C)(C)C=NO
not listed: [2]
inactive: all other assays above

Cc1ccc(N)cc1N
active: [7] 21.5 µM | [9] 5 µM | CYP2E1 (gene 1571) 18.6 µM
not listed: [2]
inactive: all other assays above

CCNc1nc(Cl)nc(NC(C)(C)C)n1
active: [7] 32.1 µM | [9] 1.01 µM | [10] 2.46 µM | CYP2C8 (gene 1558) 2.37 µM | CYP2E1 (gene 1571) 26.6 µM | CYP4A11 (gene 1579) 9.92 µM | [11] 2.11 µM
not listed: [2]
inactive: all other assays above

ClC1=C(Cl)C2(Cl)C3C(Cl)C(Cl)CC3C1(Cl)C2(Cl)Cl (stereo unspecified)
active: [3] 50 µM | [9] 0.994 µM | [10] 2.42 µM | CYP2C8 (gene 1558) 2.17 µM | CYP2E1 (gene 1571) 27.7 µM | CYP4A11 (gene 1579) 24.6 µM | [11] 4.39 µM | [12] 82.1 µM
not listed: [2]
inactive: all other assays above

O=[N+]([O-])c1ccccc1
inactive: all assays above

O=C(O)C(Cl)Cl
not listed: [2]
inactive: all other assays above

Cc1cccc(N)c1
active: [7] 50.2 µM
inactive: all other assays above

c1ccc(OP(Oc2ccccc2)Oc2ccccc2)cc1
not listed: [2]
inactive: all other assays above

CCOC(=O)c1ccccc1C(=O)OCC
active: [7] 83 µM
not listed: [2]
inactive: all other assays above

Nc1cc2c3c(c1)C(c1ccccc1)=N[C@@H](NC(=O)c1cccnc1)C(=O)N3CC2
active: [7] 50 µM | [9] 3.51 µM | [10] 9.8 µM | CYP2E1 (gene 1571) 12.2 µM | CYP4A11 (gene 1579) 50 µM | [11] 7.78 µM
not listed: [2]
inactive: all other assays above

CN(C)C(=O)Cl
not listed: [2]
inactive: all other assays above

CCCCc1ccccc1
active: [7] 50 µM
not listed: [2]
inactive: all other assays above

c1ccc2c(c1)Nc1ccccc1S2
active: [7] 82.8 µM | [9] 36.6 µM | [10] 50 µM | CYP2E1 (gene 1571) 66.2 µM
not listed: [2]
inactive: all other assays above

CCOc1ccc(C(C)(C)COCc2cccc(Oc3ccccc3)c2)cc1
active: [7] 28 µM | [9] 0.63 µM | [10] 4.25 µM | CYP2C8 (gene 1558) 3.05 µM | CYP2E1 (gene 1571) 26 µM | CYP4A11 (gene 1579) 61.5 µM | [11] 4.91 µM
not listed: [2]
inactive: all other assays above
